Active and inactive are the calls of the source. Rule for the calls: active = hit-call score of the fitted dose curve at least 0.9, where 1 is the maximum; inactive = score below 0.9.
Target: human TRKA Receptor Tyrosine Kinase, NTRK1 (gene 4914) (UniProt P04629)
Assay: ERF_FR_ENZ_hNTRK1: Eurofins (ERF) Enzymatic Radiometric [Km ATP] KinaseProfiler LeadHunter Assay for human TRKA Receptor Tyrosine Kinase
Method: ERF_FR_ENZ_hNTRK1 is a biochemical, single-readout assay that uses extracted gene-proteins in a cell-free assay. Measurements were taken 0.16 hour after chemical dosing in a 96-well plate. See TRKA Human RTK Kinase Enzymatic LANCE Assay [Km ATP], Cerep.ERF_FR_ENZ_hNTRK1 is an assay component calculated from the ERF_FR_ENZ_hNTRK1 assay. It is designed to measure enzyme activity using a type of enzyme reporter as detected by fluorescence intensity with LANCE technology.Data from the assay component ERF_FR_ENZ_hNTRK1 was analyzed at the assay endpoint, ERF_FR_ENZ_hNTRK1, in the positive analysis fitting direction relative to DMSO as the negative control and baseline of activity. Using a type of enzyme reporter, loss-of-signal activity can be used to understand changes in enzymatic activity as they relate to gene NTRK1. To generalize the intended target to other relatable targets, this assay endpoint is annotated to the kinase intended target family, where the subfamily is receptor tyrosine kinase.
TrkA (h) is incubated with 8 mM MOPS pH 7.0, 0.2 mM EDTA, 250 uM […], 10 mM MgAcetate and [g- 33P]-ATP (specific activity and concentration as required). The reaction is initiated by the addition of the Mg/ATP mix. After incubation for 40 minutes at room temperature, the reaction is stopped by the addition of phosphoric acid to a concentration of 0.5%. An aliquot of the reaction is then spotted onto a filter and washed four times for 4 minutes in 0.425% phosphoric acid and once in methanol prior to drying and scintillation counting.Compound should be supplied in 100% DMSO.We require a stock solution at a concentration of at least 50x higher than the Final Assay Concentration of your cpd. A 10mM stock is also acceptable.When ordering fewer than 60 kinase assays, we need 120uL of 50x concentrated stock. For more than 60 assays, we need 420 uL of 50xcc stock. Please apply the conversion if you provide 10mM stock solution or compounds in powder form (pre-weighed is required) From 50 cpds supplied as solids, the TAT will be extended.

Chain of human TRKA Receptor Tyrosine Kinase, NTRK1 (gene 4914) (P04629 whole entry, looked up): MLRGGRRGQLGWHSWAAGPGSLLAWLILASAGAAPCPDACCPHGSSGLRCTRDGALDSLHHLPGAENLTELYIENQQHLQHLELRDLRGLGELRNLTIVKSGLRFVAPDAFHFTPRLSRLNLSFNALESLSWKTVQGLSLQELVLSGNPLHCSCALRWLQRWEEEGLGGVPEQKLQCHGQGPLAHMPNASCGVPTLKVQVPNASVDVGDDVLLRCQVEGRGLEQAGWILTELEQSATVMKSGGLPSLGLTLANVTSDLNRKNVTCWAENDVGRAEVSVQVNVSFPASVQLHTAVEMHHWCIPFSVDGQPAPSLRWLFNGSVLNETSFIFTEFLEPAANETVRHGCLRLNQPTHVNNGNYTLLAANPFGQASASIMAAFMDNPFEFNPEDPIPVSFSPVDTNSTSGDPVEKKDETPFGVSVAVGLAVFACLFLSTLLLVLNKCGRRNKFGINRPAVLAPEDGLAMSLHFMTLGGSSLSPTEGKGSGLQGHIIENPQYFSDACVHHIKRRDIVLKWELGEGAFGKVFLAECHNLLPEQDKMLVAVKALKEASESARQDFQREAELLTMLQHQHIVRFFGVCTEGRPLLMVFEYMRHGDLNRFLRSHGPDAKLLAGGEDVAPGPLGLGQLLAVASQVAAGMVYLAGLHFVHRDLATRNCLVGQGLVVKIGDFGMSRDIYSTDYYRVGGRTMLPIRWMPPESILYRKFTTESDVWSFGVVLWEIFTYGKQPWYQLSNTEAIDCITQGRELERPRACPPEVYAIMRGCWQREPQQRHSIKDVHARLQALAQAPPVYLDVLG

SMILES | AC50 | outcome
COc1cc(/C=C/C(=O)CC(=O)/C=C/c2ccc(O)c(OC)c2)ccc1O | 3.85 µM (active) | –
COc1cc(CCC(=O)CC(=O)CCc2ccc(O)c(OC)c2)ccc1O | – | inactive
O=C(/C=C/c1ccc(O)cc1)CC(=O)/C=C/c1ccc(O)cc1 | – | inactive

Reference: PubChem BioAssay AID2284122 (EPA ToxCast)
